HT1080 IDH1KD tx: qHTS for induction of synthetic lethality in tumor cells producing 2HG: qHTS for the HT-1080-IDH1KD cell line; HT-1080 IDH1 knockdown viability, ATP luminescence, 48 h; Potency, µM (titrated, usually from 46.1 µM), inactives show at the highest dose activity, negative = toxicity, most hits filed as cytotoxic; hit rate 2% among 360,000;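 further: 0% = DMSO wells and -100% = cell-free medium wells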
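Assay cells: HT-1080 with IDH1 knockdown, 750 per well, RPMI/5% FBS. Exposure: 48 h at 37 °C following 2 h pre-incubation. Read: CellTiter-Glo luminescence; fitted concentration-response, curve class assigned.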
DT40 TDP1 CPT: qHTS for Inhibitors of human tyrosyl-DNA phosphodiesterase 1 (TDP1): qHTS in cells in presence of CPT. chicken DT40 Tdp1-/-;hTDP1 cells + 20 nM CPT, ATP luminescence, 48 h. Potency, µM (doses to about 46.2 µM), inactives show at the highest dose activity change, negative = growth inhibition, hits mostly inhibitors. hit rate 12% among 420,000. AID 686979, 2013; further: nearly all actives have a fitted effect of over 55% in size
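Chicken DT40 Tdp1-/- cells stably complemented with human TDP1 were seeded at 400 cells/well in medium containing 20 nM camptothecin, exposed to pin-transferred compounds, and grown at 37 °C for at least 48 hr. Viability was read as ATP luminescence.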
KB-3-1 cytotox: qHTS assay for MDR1-selective chemotherapeutics: Primary screen using the parental adenocarcinoma cell KB-3-1; hit rate 1.4% among 400,000; Potency, µM (highest dose often 46.1 µM), hits mostly cytotoxic; KB-3-1 viability, CellTiter-Glo ATP luminescence, 72 h; further: nearly all actives have a fitted effect of over 60% in size
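Multi-concentration cytotoxicity screen in KB-3-1 cells grown in DMEM lacking phenol red with 10% FBS. After 72 h at 37 °C with compound, ATP-dependent luminescence was recorded.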
KB-V1 MDR tox: qHTS assay for MDR1-selective chemotherapeutics: Primary screen using the drug-selected MDR subline cells KB-V1; KB-V1 MDR cells viability, CellTiter-Glo, 72 h; Potency, µM (top dose mostly 46.1 µM), actives largely listed as cytotoxic; hit rate 3.4% among 400,000; AID 1347076, 2019; further: nearly all actives have a fitted effect of over 60% in size
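KB-V1 MDR subline cells in DMEM (phenol-red free, 10% FBS) exposed to compounds in qHTS concentration series for 72 h at 37 degrees C. Viability read by CellTiter-Glo luminescence; concentration-effect curves fitted after normalization and correction.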
TDP1 cell noCPT: qHTS for Inhibitors of human tyrosyl-DNA phosphodiesterase 1 (TDP1): qHTS in cells in absence of CPT. Potency, µM (highest dose often 46.2 µM), for inactives: at the top dose activity change, negative = growth inhibition, most hits filed as inhibitors. DT40 Tdp1-/- hTDP1 cells, no CPT, ATP luminescence, 48 h. hit rate 15% among 420,000. AID 686978, 2013; further: nearly all actives have a fitted effect of over 55% in size
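Compound effects on proliferation are scored in DT40 Tdp1-/-;hTDP1 cells in the absence of CPT. ATP levels (CellTiter-Glo luminescence) are recorded after a ≥48 hr, 37 °C incubation.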
HT1080NT lethal: qHTS for induction of synthetic lethality in tumor cells producing 2HG: qHTS for the HT-1080-NT fibrosarcoma cell line | HT-1080-NT fibrosarcoma viability, CellTiter-Glo ATP luminescence, 48 h | Potency, µM (highest dose often 46.1 µM), for inactives: top-dose activity, negative = less viability, actives largely listed as cytotoxic | hit rate 1.6% among 360,000 | AID 686970, 2013;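 further: NT is the 2HG producing partner of a matched IDH1 knockdown line; 0% = DMSO-treated cells and -100% = media-only wells without cells; nearly all actives have a fitted effect of over 55% in size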
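Toxicity toward the 2HG-producing NT line was scored as %Activity, normalised to DMSO and no-cell wells, from CellTiter-Glo luminescence after 48 hours' treatment.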
* marks the source's active call; other numbers are inactive results. Compounds with a hit are over-represented: about 19% of the library has one in this group of screens. The call rests on the fitted dose curve; in most records, active means well fitted curve in the direction sought with a large enough effect; inconclusive means small, poorly fitted or top-dose-only effect, or another doubt; inactive means no such curve, though single readings can be large; an effect the other way counts as inactive or inconclusive. Unless noted, on the % scale 0 is the no-effect control and ±100 the full control effect; potency means the concentration at half of the fitted maximal effect.

Cc1ccc(S(=O)(=O)N2CCC(C(=O)Nc3ccccc3N3CCCCC3)CC2)cc1C was read as HT1080 IDH1KD tx 3%, DT40 TDP1 CPT 18µM*, KB-3-1 cytotox inactive, KB-V1 MDR tox inconclusive, TDP1 cell noCPT inconclusive and HT1080NT lethal 8%.
CCCn1c(-c2cccnc2Cl)nc2cc(Cl)c(Cl)cc21 was read as HT1080 IDH1KD tx inconclusive, DT40 TDP1 CPT 15µM*, KB-3-1 cytotox inactive, KB-V1 MDR tox 16µM*, TDP1 cell noCPT inconclusive and HT1080NT lethal -11%.
`O=C(Cc1ccc(Cl)cc1Cl)Nc1ccncc1Cl` gave HT1080 IDH1KD tx -11%, DT40 TDP1 CPT 5.2µM*, KB-3-1 cytotox inactive, KB-V1 MDR tox inactive, TDP1 cell noCPT 1.8µM* and HT1080NT lethal -9%.
Screening Cc1ccc(C)c(Cn2c(=O)c3c(nc4n3CCN4c3ccccc3)n(C)c2=O)c1 returned DT40 TDP1 CPT 10% and TDP1 cell noCPT 2%.
For COc1ccc2c(c1)CC(NC(=O)Nc1ccc(Br)c(C)c1)CO2 (stereo not given) the results were DT40 TDP1 CPT -16%, KB-3-1 cytotox inactive, KB-V1 MDR tox inactive and TDP1 cell noCPT -13%.
For Cc1ccc2c(c1)C=CC(C)N2C(=O)c1ccccc1 (stereo not given) the results were HT1080 IDH1KD tx -21%, DT40 TDP1 CPT inconclusive, KB-3-1 cytotox inactive, KB-V1 MDR tox inactive, TDP1 cell noCPT 16µM* and HT1080NT lethal -17%.
`O=C(Nc1ccc2oc(=O)ccc2c1)c1ccc(-c2ccccc2[N+](=O)[O-])o1` gave HT1080 IDH1KD tx inconclusive, DT40 TDP1 CPT 1%, KB-3-1 cytotox inactive, KB-V1 MDR tox inactive, TDP1 cell noCPT inconclusive and HT1080NT lethal 18µM*.
`Cc1cccc(C(=O)Nc2sc3c(c2C(=O)Nc2ccccc2)CCC3)c1` gave DT40 TDP1 CPT -27%, KB-3-1 cytotox inactive, KB-V1 MDR tox inactive and TDP1 cell noCPT inconclusive.
CCCCCc1c(C)nc(Nc2nc(C)c3cc(OC)ccc3n2)[nH]c1=O was read as HT1080 IDH1KD tx 15%, DT40 TDP1 CPT 13µM*, KB-3-1 cytotox inactive, KB-V1 MDR tox inactive, TDP1 cell noCPT 16µM* and HT1080NT lethal inconclusive.
Screening Nc1nc2ncccn2c1-c1ccc(F)c(F)c1 returned HT1080 IDH1KD tx 15%, DT40 TDP1 CPT -1%, KB-3-1 cytotox inactive, KB-V1 MDR tox inactive, TDP1 cell noCPT 2% and HT1080NT lethal 5%.
Screening CC(=O)Nc1ccc(NC(=O)C(Cc2ccccc2)NS(=O)(=O)c2ccc3c(c2)oc(=O)n3C)cc1 (stereo not given) returned DT40 TDP1 CPT -9%, KB-3-1 cytotox inactive, KB-V1 MDR tox inactive and TDP1 cell noCPT 4%.
`COc1ccccc1-c1nn2c(-c3cc(C)[nH]n3)nnc2s1` gave DT40 TDP1 CPT 8.9µM*, KB-3-1 cytotox inactive, KB-V1 MDR tox inactive and TDP1 cell noCPT 7.9µM*.
Screening FC(F)(F)c1ccc(NC(=S)NC2CCCCC2)cc1 returned HT1080 IDH1KD tx inconclusive, DT40 TDP1 CPT inconclusive, KB-3-1 cytotox inconclusive, KB-V1 MDR tox inconclusive, TDP1 cell noCPT 18µM* and HT1080NT lethal inconclusive.
For O=S(=O)(NC1c2cccc3cccc(c23)C1Sc1ncccn1)c1ccc(Cl)cc1 (stereo not given) the results were HT1080 IDH1KD tx -16%, DT40 TDP1 CPT inconclusive, KB-3-1 cytotox inconclusive, KB-V1 MDR tox inactive, TDP1 cell noCPT inconclusive and HT1080NT lethal -24%.
COCCn1c(CNC(=O)c2cccc(C)c2)nc2cccnc21 was read as DT40 TDP1 CPT -18% and TDP1 cell noCPT 6%.
O=C(c1ccco1)N1CCN(C(=O)c2cnn(-c3cccc(F)c3)c2C2CCNCC2)CC1 was read as HT1080 IDH1KD tx 1%, DT40 TDP1 CPT -8%, KB-3-1 cytotox inactive, KB-V1 MDR tox inconclusive, TDP1 cell noCPT 23% and HT1080NT lethal -2%.
For CCOc1ccc(-c2nonc2NC(=O)c2oc3cc(C)ccc3c2C)cc1OCC the results were DT40 TDP1 CPT -8%, KB-3-1 cytotox inactive, KB-V1 MDR tox inactive and TDP1 cell noCPT -25%.
COc1ccc(NC(=O)CC2C(=O)N(c3ccccc3)C(=O)N2CCc2cccs2)cc1 (stereo not given) was read as HT1080 IDH1KD tx 1%, DT40 TDP1 CPT -21%, KB-3-1 cytotox inactive, KB-V1 MDR tox inactive, TDP1 cell noCPT 1% and HT1080NT lethal -5%.
Screening CC(C)(C)n1nnnc1C(c1cccnc1)N(Cc1ccccc1)Cc1ccco1 (stereo not given) returned HT1080 IDH1KD tx 5%, DT40 TDP1 CPT inconclusive, KB-3-1 cytotox inactive, KB-V1 MDR tox inconclusive, TDP1 cell noCPT inconclusive and HT1080NT lethal 11%.
`Cc1ccc(O)c(Nc2nc(-c3ccccc3)nc3ccccc23)c1` gave HT1080 IDH1KD tx -5%, DT40 TDP1 CPT -11%, KB-3-1 cytotox inactive, KB-V1 MDR tox inactive, TDP1 cell noCPT -4% and HT1080NT lethal -5%.
Screening COc1cc(C)c(NC(=S)NCCCN2CCOCC2)cc1OC returned HT1080 IDH1KD tx 0%, DT40 TDP1 CPT 14%, KB-3-1 cytotox inactive, KB-V1 MDR tox inactive, TDP1 cell noCPT 1% and HT1080NT lethal 10%.
`COCCN=C1N[C@@H](c2ccccc2)C(C(=O)OC)=C(C)N1Cc1ccccc1` gave HT1080 IDH1KD tx 9%, DT40 TDP1 CPT inconclusive, KB-3-1 cytotox inactive, KB-V1 MDR tox inactive, TDP1 cell noCPT 23µM* and HT1080NT lethal 2%.
`Cc1ccc(SCC(=O)OCC(=O)N(CCC#N)c2ccccc2)cc1C` gave HT1080 IDH1KD tx 18%, DT40 TDP1 CPT -3%, KB-3-1 cytotox inconclusive, KB-V1 MDR tox inactive, TDP1 cell noCPT 2% and HT1080NT lethal 12%.
For CCCOc1ccc2c(=O)c(-c3cc(C(=O)OC)oc3C)c(C)oc2c1 the results were HT1080 IDH1KD tx -25%, DT40 TDP1 CPT 13µM*, KB-3-1 cytotox inactive, KB-V1 MDR tox inconclusive, TDP1 cell noCPT 18µM* and HT1080NT lethal 8%.

Screening results: PubChem BioAssay, National Center for Advancing Translational Sciences (NCATS)
